B1: unnamed (peptide)
chain: KTITLEVESSDTIDN

These binders were tested against AgAbp1 (assay: SPOT peptide array binding signal intensity (averaged, normalized) (arbitrary units (background-subtracted, floor 0; scale differs between SH3 domains)); higher = stronger binding of the SH3 domain to the peptide).
Outline: (§1)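 GST-fused SH3 domains, from four yeast species, were produced in E. coli BL21(DE3) and captured on glutathione Sepharose. Membranes of cellulose carrying synthetic 15-mer peptides, in which cysteines had been replaced by serines, were exposed to each domain at 10 μg/ml overnight at 4°C in TBS-based blocking buffer. After anti-GST antibody, an HRP anti-mouse secondary and luminol, spots were imaged and quantified using Genespotter. Binding signal is normalized and background-subtracted spot intensity, averaged over replicates, in arbitrary units that differ between domains.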

| Binder | SPOT peptide array binding signal intensity |
| --- | --- |
| B1 | 0.5 |

The binders below were run against AgBbc1 in the same assay as above.
Outline: as §1

| Binder | SPOT peptide array binding signal intensity |
| --- | --- |
| B1 | ≤ 0 |

These binders were tested against AgBem1-D1 in the same assay as above.
Outline: as §1

| Binder | SPOT peptide array binding signal intensity |
| --- | --- |
| B1 | ≤ 0 |

What follows are binders tested against AgBzz1-D1 in the same assay as above.
Outline: as §1

| Binder | SPOT peptide array binding signal intensity |
| --- | --- |
| B1 | ≤ 0 |

Each binder was assayed against AgBzz1-D2 in the same assay as above.
Outline: as §1

| Binder | SPOT peptide array binding signal intensity |
| --- | --- |
| B1 | ≤ 0 |

The binders below were run against AgCyk3 in the same assay as above.
Outline: as §1

| Binder | SPOT peptide array binding signal intensity |
| --- | --- |
| B1 | ≤ 0 |

Each binder was assayed against AgFus1 in the same assay as above.
Outline: as §1

| Binder | SPOT peptide array binding signal intensity |
| --- | --- |
| B1 | ≤ 0 |

The binders below were run against AgHof1 in the same assay as above.
Outline: as §1

| Binder | SPOT peptide array binding signal intensity |
| --- | --- |
| B1 | ≤ 0 |

These binders were tested against AgHse1 in the same assay as above.
Outline: as §1

| Binder | SPOT peptide array binding signal intensity |
| --- | --- |
| B1 | ≤ 0 |

The binders below were run against AgLsb1 in the same assay as above.
Outline: as §1

| Binder | SPOT peptide array binding signal intensity |
| --- | --- |
| B1 | ≤ 0 |

What follows are binders tested against AgLsb4 in the same assay as above.
Outline: as §1

| Binder | SPOT peptide array binding signal intensity |
| --- | --- |
| B1 | 3 |

These binders were tested against AgMyo5 in the same assay as above.
Outline: as §1

| Binder | SPOT peptide array binding signal intensity |
| --- | --- |
| B1 | ≤ 0 |

These binders were tested against AgNbp2 in the same assay as above.
Outline: as §1

| Binder | SPOT peptide array binding signal intensity |
| --- | --- |
| B1 | ≤ 0 |

The binders below were run against AgRvs167 in the same assay as above.
Outline: as §1

| Binder | SPOT peptide array binding signal intensity |
| --- | --- |
| B1 | 1.5 |

What follows are binders tested against AgSho1 in the same assay as above.
Outline: as §1

| Binder | SPOT peptide array binding signal intensity |
| --- | --- |
| B1 | ≤ 0 |

Each binder was assayed against AgSla1-D1-D2 in the same assay as above.
Outline: as §1

| Binder | SPOT peptide array binding signal intensity |
| --- | --- |
| B1 | 2 |

The binders below were run against AgSla1-D3 in the same assay as above.
Outline: as §1

| Binder | SPOT peptide array binding signal intensity |
| --- | --- |
| B1 | ≤ 0 |

These binders were tested against CaAbp1-D1 in the same assay as above.
Outline: as §1

| Binder | SPOT peptide array binding signal intensity |
| --- | --- |
| B1 | ≤ 0 |

The binders below were run against CaAbp1-D2 in the same assay as above.
Outline: as §1

| Binder | SPOT peptide array binding signal intensity |
| --- | --- |
| B1 | ≤ 0 |

What follows are binders tested against CaBbc1 in the same assay as above.
Outline: as §1

| Binder | SPOT peptide array binding signal intensity |
| --- | --- |
| B1 | ≤ 0 |

The binders below were run against CaBem1-D1 in the same assay as above.
Outline: as §1

| Binder | SPOT peptide array binding signal intensity |
| --- | --- |
| B1 | ≤ 0 |

Each binder was assayed against CaBzz1-D1 in the same assay as above.
Outline: as §1

| Binder | SPOT peptide array binding signal intensity |
| --- | --- |
| B1 | ≤ 0 |

These binders were tested against CaBzz1-D2 in the same assay as above.
Outline: as §1

| Binder | SPOT peptide array binding signal intensity |
| --- | --- |
| B1 | ≤ 0 |

Each binder was assayed against CaCyk3 in the same assay as above.
Outline: as §1

| Binder | SPOT peptide array binding signal intensity |
| --- | --- |
| B1 | ≤ 0 |

What follows are binders tested against CaFus1 in the same assay as above.
Outline: as §1

| Binder | SPOT peptide array binding signal intensity |
| --- | --- |
| B1 | ≤ 0 |

What follows are binders tested against CaHof1 in the same assay as above.
Outline: as §1

| Binder | SPOT peptide array binding signal intensity |
| --- | --- |
| B1 | ≤ 0 |

Each binder was assayed against CaHse1 in the same assay as above.
Outline: as §1

| Binder | SPOT peptide array binding signal intensity |
| --- | --- |
| B1 | ≤ 0 |

The binders below were run against CaLsb1 in the same assay as above.
Outline: as §1

| Binder | SPOT peptide array binding signal intensity |
| --- | --- |
| B1 | 0.5 |

These binders were tested against CaLsb4 in the same assay as above.
Outline: as §1

| Binder | SPOT peptide array binding signal intensity |
| --- | --- |
| B1 | ≤ 0 |

These binders were tested against CaMyo5 in the same assay as above.
Outline: as §1

| Binder | SPOT peptide array binding signal intensity |
| --- | --- |
| B1 | ≤ 0 |

What follows are binders tested against CaNbp2 in the same assay as above.
Outline: as §1

| Binder | SPOT peptide array binding signal intensity |
| --- | --- |
| B1 | ≤ 0 |

What follows are binders tested against CaRvs167 in the same assay as above.
Outline: as §1

| Binder | SPOT peptide array binding signal intensity |
| --- | --- |
| B1 | ≤ 0 |

The binders below were run against CaRvs167-3 in the same assay as above.
Outline: as §1

| Binder | SPOT peptide array binding signal intensity |
| --- | --- |
| B1 | 2.5 |

What follows are binders tested against CaSho1 in the same assay as above.
Outline: as §1

| Binder | SPOT peptide array binding signal intensity |
| --- | --- |
| B1 | ≤ 0 |

The binders below were run against CaSla1-D1-D2 in the same assay as above.
Outline: as §1

| Binder | SPOT peptide array binding signal intensity |
| --- | --- |
| B1 | ≤ 0 |

The binders below were run against CaSla1-D3 in the same assay as above.
Outline: as §1

| Binder | SPOT peptide array binding signal intensity |
| --- | --- |
| B1 | ≤ 0 |

What follows are binders tested against ScAbp1 in the same assay as above.
Outline: as §1

| Binder | SPOT peptide array binding signal intensity |
| --- | --- |
| B1 | 1 |

Each binder was assayed against ScBbc1 in the same assay as above.
Outline: as §1

| Binder | SPOT peptide array binding signal intensity |
| --- | --- |
| B1 | ≤ 0 |

These binders were tested against ScBem1-D1 in the same assay as above.
Outline: as §1

| Binder | SPOT peptide array binding signal intensity |
| --- | --- |
| B1 | ≤ 0 |

The binders below were run against ScBzz1-D1 in the same assay as above.
Outline: as §1

| Binder | SPOT peptide array binding signal intensity |
| --- | --- |
| B1 | 8 |

These binders were tested against ScBzz1-D2 in the same assay as above.
Outline: as §1

| Binder | SPOT peptide array binding signal intensity |
| --- | --- |
| B1 | ≤ 0 |

Each binder was assayed against ScCyk3 in the same assay as above.
Outline: as §1

| Binder | SPOT peptide array binding signal intensity |
| --- | --- |
| B1 | ≤ 0 |

Each binder was assayed against ScFus1 in the same assay as above.
Outline: as §1

| Binder | SPOT peptide array binding signal intensity |
| --- | --- |
| B1 | 15 |

These binders were tested against ScHof1 in the same assay as above.
Outline: as §1

| Binder | SPOT peptide array binding signal intensity |
| --- | --- |
| B1 | 1 |

These binders were tested against ScHse1 in the same assay as above.
Outline: as §1

| Binder | SPOT peptide array binding signal intensity |
| --- | --- |
| B1 | ≤ 0 |

The binders below were run against ScLsb1 in the same assay as above.
Outline: as §1

| Binder | SPOT peptide array binding signal intensity |
| --- | --- |
| B1 | ≤ 0 |

Each binder was assayed against ScLsb2 in the same assay as above.
Outline: as §1

| Binder | SPOT peptide array binding signal intensity |
| --- | --- |
| B1 | ≤ 0 |

What follows are binders tested against ScLsb3 in the same assay as above.
Outline: as §1

| Binder | SPOT peptide array binding signal intensity |
| --- | --- |
| B1 | ≤ 0 |

Each binder was assayed against ScLsb4 in the same assay as above.
Outline: as §1

| Binder | SPOT peptide array binding signal intensity |
| --- | --- |
| B1 | ≤ 0 |

Each binder was assayed against ScMyo3 in the same assay as above.
Outline: as §1

| Binder | SPOT peptide array binding signal intensity |
| --- | --- |
| B1 | ≤ 0 |

These binders were tested against ScMyo5 in the same assay as above.
Outline: as §1

| Binder | SPOT peptide array binding signal intensity |
| --- | --- |
| B1 | ≤ 0 |

What follows are binders tested against ScNbp2 in the same assay as above.
Outline: as §1

| Binder | SPOT peptide array binding signal intensity |
| --- | --- |
| B1 | ≤ 0 |

What follows are binders tested against ScPex13 in the same assay as above.
Outline: as §1

| Binder | SPOT peptide array binding signal intensity |
| --- | --- |
| B1 | ≤ 0 |

Each binder was assayed against ScRvs167 in the same assay as above.
Outline: as §1

| Binder | SPOT peptide array binding signal intensity |
| --- | --- |
| B1 | ≤ 0 |

These binders were tested against ScSho1 in the same assay as above.
Outline: as §1

| Binder | SPOT peptide array binding signal intensity |
| --- | --- |
| B1 | ≤ 0 |

These binders were tested against ScSla1-D1-D2 in the same assay as above.
Outline: as §1

| Binder | SPOT peptide array binding signal intensity |
| --- | --- |
| B1 | ≤ 0 |

What follows are binders tested against ScSla1-D3 in the same assay as above.
Outline: as §1

| Binder | SPOT peptide array binding signal intensity |
| --- | --- |
| B1 | 10.2 |

The binders below were run against SpAbp1-D1 in the same assay as above.
Outline: as §1

| Binder | SPOT peptide array binding signal intensity |
| --- | --- |
| B1 | ≤ 0 |

Each binder was assayed against SpBbc1 in the same assay as above.
Outline: as §1

| Binder | SPOT peptide array binding signal intensity |
| --- | --- |
| B1 | 1 |

What follows are binders tested against SpBzz1-D1 in the same assay as above.
Outline: as §1

| Binder | SPOT peptide array binding signal intensity |
| --- | --- |
| B1 | ≤ 0 |

Each binder was assayed against SpBzz1-D2 in the same assay as above.
Outline: as §1

| Binder | SPOT peptide array binding signal intensity |
| --- | --- |
| B1 | ≤ 0 |

The binders below were run against SpCyk3 in the same assay as above.
Outline: as §1

| Binder | SPOT peptide array binding signal intensity |
| --- | --- |
| B1 | ≤ 0 |

The binders below were run against SpHof1 in the same assay as above.
Outline: as §1

| Binder | SPOT peptide array binding signal intensity |
| --- | --- |
| B1 | ≤ 0 |

What follows are binders tested against SpHof1-2 in the same assay as above.
Outline: as §1

| Binder | SPOT peptide array binding signal intensity |
| --- | --- |
| B1 | ≤ 0 |

Each binder was assayed against SpHof1-3 in the same assay as above.
Outline: as §1

| Binder | SPOT peptide array binding signal intensity |
| --- | --- |
| B1 | ≤ 0 |

Each binder was assayed against SpHse1 in the same assay as above.
Outline: as §1

| Binder | SPOT peptide array binding signal intensity |
| --- | --- |
| B1 | ≤ 0 |

The binders below were run against SpLsb1 in the same assay as above.
Outline: as §1

| Binder | SPOT peptide array binding signal intensity |
| --- | --- |
| B1 | ≤ 0 |

Each binder was assayed against SpLsb4 in the same assay as above.
Outline: as §1

| Binder | SPOT peptide array binding signal intensity |
| --- | --- |
| B1 | ≤ 0 |

What follows are binders tested against SpMyo1 in the same assay as above.
Outline: as §1

| Binder | SPOT peptide array binding signal intensity |
| --- | --- |
| B1 | ≤ 0 |

What follows are binders tested against SpNbp2 in the same assay as above.
Outline: as §1

| Binder | SPOT peptide array binding signal intensity |
| --- | --- |
| B1 | ≤ 0 |

These binders were tested against SpPex13 in the same assay as above.
Outline: as §1

| Binder | SPOT peptide array binding signal intensity |
| --- | --- |
| B1 | ≤ 0 |

Each binder was assayed against SpRvs167 in the same assay as above.
Outline: as §1

| Binder | SPOT peptide array binding signal intensity |
| --- | --- |
| B1 | ≤ 0 |

The binders below were run against SpSla1-D1-D2 in the same assay as above.
Outline: as §1

| Binder | SPOT peptide array binding signal intensity |
| --- | --- |
| B1 | ≤ 0 |

The binders below were run against SpSla1-D3 in the same assay as above.
Outline: as §1

| Binder | SPOT peptide array binding signal intensity |
| --- | --- |
| B1 | ≤ 0 |
